Tau fluor counter = counter-screen for tau fibril formation inhibitors; Potency, µM (titrated, usually from 57.7 µM), without a hit: top-dose activity change, negative = decrease; 280,000 compounds, 0.93% hits; tau K18 P301L Alexa594 fluorescence, heparin fibrillization; note: nearly all actives have a fitted effect of over 55% in size
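Human K18 P301L tau (15 uM unlabeled plus 0.24 uM Alexa 594-labeled, final) in 100 mM sodium acetate pH 7 was mixed with compound and 20 uM heparin and incubated 6 hr at 37 C.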
TexasRed fluor = alters Texas Red total fluorescence, flagging assay interference. TRb/SRC2 Texas Red total fluorescence interference. Potency, µM (highest dose often 106 µM), inactives show at the highest dose fluorescence change, negative = quenching. 280,000 compounds, 0.29% hits; active = well fitted curve in either direction with a large enough effect; inconclusive = small, poorly fitted or top-dose-only effect
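Human TRβ ligand-binding domain (0.6 uM) and Texas Red SRC2 peptide (20 nM) in Tris buffer with 1 uM T3 and 5% DMSO were incubated with pinned compound for 5 hr at ambient temperature. Total fluorescence was computed as S + 2P (555/632 nm).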
Tau fibril ThT = inhibitors of human tau fibril formation, thioflavin T binding; P10636; recombinant tau K18 P301L (four-repeat tau fragment), heparin-induced fibrillization, ThT fluorescence; Potency, µM (series often up to 57.4 µM), for the others: at the top dose activity, negative = inhibition, hits mostly inhibitors; 270,000 compounds, 2.1% hits; AID 1460; note: nearly all actives have a fitted effect of over 55% in size
Target sequence (P10636 561-689 P618L limits assumed): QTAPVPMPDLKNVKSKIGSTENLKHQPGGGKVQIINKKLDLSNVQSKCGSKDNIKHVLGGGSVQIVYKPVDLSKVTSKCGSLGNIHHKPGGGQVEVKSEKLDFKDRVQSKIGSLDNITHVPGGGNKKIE
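In this qHTS, human K18 P301L tau is incubated with compound and heparin for 6 hr at 37 C, and Thioflavin T fluorescence then reports fibril load.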
RGS12 GoLoco inh = blocks human Gai1 binding to RGS12 GoLoco peptide, red readout; Gai1:RGS12 GoLoco peptide FP, rhodamine, 10 min; Potency, µM (top dose mostly 61.6 µM), inactives show top-dose activity, negative = inhibition, actives largely listed as inhibitors; 230,000 compounds, 0.44% hits; active = well fitted inhibition curve with a large enough effect, not every such curve was filed as active; inactive = no such curve, though single readings can be large or run the other way; note: nearly all actives have a fitted effect of over 30% in size
Target sequence (P63096 whole entry, looked up): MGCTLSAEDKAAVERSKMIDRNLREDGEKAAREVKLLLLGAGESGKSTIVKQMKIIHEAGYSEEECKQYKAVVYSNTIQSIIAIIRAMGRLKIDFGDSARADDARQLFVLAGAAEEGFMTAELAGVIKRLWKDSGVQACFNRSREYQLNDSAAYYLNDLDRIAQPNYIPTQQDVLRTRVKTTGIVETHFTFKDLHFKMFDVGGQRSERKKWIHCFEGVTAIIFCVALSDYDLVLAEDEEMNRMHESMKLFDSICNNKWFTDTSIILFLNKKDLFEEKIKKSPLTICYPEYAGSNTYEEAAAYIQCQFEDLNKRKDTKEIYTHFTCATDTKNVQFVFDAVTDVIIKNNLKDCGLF
Tau fibril FP = inhibitors of human tau fibril formation; AID 1468; K18 P301L tau heparin fibrillization, Alexa594 FP, 6 h; 280,000 compounds, 0.39% hits; P10636; Potency, µM (series often up to 57.7 µM), for the others: at the top dose activity, negative = inhibition, actives largely listed as inhibitors; note: nearly all actives have a fitted effect of over 55% in size
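K18 P301L tau (15 uM unlabeled/0.24 uM Alexa 594-labeled, final) + compound + heparin 20 uM final; 100 mM NaOAc pH 7; 6 hr 37 C; ThT 30 uM final added, 1 hr RT; FP ex 555/em 632 nm.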
TRb-SRC2 inh = inhibitors of human thyroid hormone receptor beta-SRC2 interaction; Potency, µM (highest dose often 106 µM), inactives show top-dose activity change, negative = inhibition, most hits filed as inhibitors; P10828; 280,000 compounds, 0.065% hits; AID 1469; TRbeta-SRC2 peptide binding, fluorescence polarization; receptor liganded with 1 µM T3;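 note: plate controls were bound peptide for no effect and peptide without receptor for full effect; nearly all actives have a fitted effect of over 50% in size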
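Binding of a 20-amino-acid Texas Red SRC2 peptide (20 nM) to TRb ligand-binding domain (0.6 uM) with agonist T3 at 1 uM was followed by fluorescence polarization after a 5 hr room-temperature incubation.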
* hit, by the source's call; ? = inconclusive; nt = no result given; [ ] = another dose, or the depositor's remark. An excerpt weighted towards active compounds, which were near 3.1% of everything screened. Unless noted, calls come from the whole dose curve; as a rule, active = well fitted curve in the direction sought with a large enough effect; inconclusive = small, poorly fitted or top-dose-only effect, or another doubt; inactive = no such curve, though single readings can be large; an effect the other way counts as inactive or inconclusive. Unless noted, % is set by controls: 0 for no effect and ±100 for the full control effect; potency is the fitted concentration of half-maximal effect.

SMILES | Tau fluor counter | TexasRed fluor | Tau fibril ThT | RGS12 GoLoco inh | Tau fibril FP | TRb-SRC2 inh
Cc1ccn2c(Nc3ccc(F)cc3)c(-c3ccccn3)nc2c1 | ? | -2% | ? | nt | 4% | -1%
CNC(=O)C(Sc1ccccc1)c1ccccc1 (centres undefined) | 7% | 0% | 2% | -5% | 0% | -4%
CCOc1cccc(CC(=O)Nc2ccc3nc(N4CCCCC4)cc(C)c3c2)c1OCC | ? | 0% | ? | nt | ? | -8%
O=C1C=CC(=O)c2c(O)c(Cl)c(Cl)c(O)c21 | 3% | ? | ? | 0.35µM* | 6% | -6%
Cc1ccsc1/C=N/NC(=O)CO | 8% | 1% | 7% | 6% | 0% | 3%
Cc1[nH][nH]c(=O)c1C(c1ccc(-c2ccc(Cl)cc2Cl)o1)c1c(C)[nH][nH]c1=O | -28% | -8% | 11µM* | -13% | ? | ?
CC(C)C1Nc2c(O)cc(Cl)c([N+](=O)[O-])c2C2C=CCC21 (centres undefined) | ? | 14% | 11µM* | -11% | 2% | ?
CCc1cc(C(c2ccc(OC)c(OC)c2)N2CCOCC2)c(NC(=O)c2ccccc2)s1 (centres undefined) | ? | -3% | ? | nt | 4% | -4%
CC(C)NC(=O)CSc1nnc(-c2ccco2)n1N | -9% | 0% | -7% | -8% | -4% | 2%
O=C(NCc1cccc(Cl)c1)c1ccco1 | 1% | 0% | -2% | -5% | 4% | 0%
Cc1ccccc1-c1nc(N2CCNCC2)c2ccccc2n1 | nt | nt | nt | 7% | nt | nt
CCOC(=O)c1sc(NC(=O)c2ccc(C)s2)cc1C | ? | 2% | -7% | 0% | -7% | -12%
COc1ccccc1CNC(=O)C1CC2Cn3c(nc4ccccc43)C2N1C (centres undefined) | 5% | 0% | -2% | 3% | 0% | 4%
CC1=C(C#N)C(=O)N(C2CCS(=O)(=O)C2)C(=O)/C1=C\c1ccc(C)o1 (centres undefined) | ? | 0% | 22µM* | 40% | ? | 5%
Cc1nnc(NC(=O)c2sc3nc(-c4cccs4)cc(C(F)(F)F)c3c2N)s1 | -15% | 4% | 13µM* | 53% | 2% | 7%
CC(=O)Nc1cccc(Nc2nc(-c3ccccc3)nc3ccccc23)c1 | ? | -1% | 14% | 0% | ? | 3%
CCOC(=O)c1c(/N=C/c2cc(OC)cc([N+](=O)[O-])c2O)sc(C)c1C | ? | -7% | 8.9µM* | 7% | ? | 6%
COc1ccc(NC(=S)N/N=C2\CC(C)(C)Oc3ccc(OC)cc32)cc1 | -23% | -25% | ? | 1% | 11% | 5%
O=C(COc1ccc(Cl)cc1)NCc1nnc(SCC(=O)N2CCCC2)o1 | -7% | -5% | -4% | 0% | 5% | -5%
CC(C)c1ccc(/C=C2\CC/C(=C\C=N\N(C)C)C2=O)cc1 | -19% | 1% | 3.2µM* | 41% | ? | -19%
O=C(Nc1c(-c2ccccc2)nc2ccccn12)c1ccc(Br)cc1 | -22% | 1% | ? | nt | -5% | -9%
O=C(Nc1ccc(N2CCCC2)c(Cl)c1)c1cccs1 | 16µM*[quencher] | -1% | ? | 50% | 11% | 1%
Fc1ccc(C2NCCn3cccc32)cc1 (centres undefined) | -14% | -3% | ? | 8% | 2% | 5%
CC1CCCN(c2ccc(C(=O)Nc3ccc4c(c3)OCO4)cc2[N+](=O)[O-])C1 (centres undefined) | ? | -1% | 7.1µM* | 2% | 5% | 11%
COc1ccccc1OCC(=O)NCCSCc1ccc(Cl)cc1 | -4% | -6% | -11% | -5% | 1% | 1%
SMILES | Tau fluor counter | TexasRed fluor | Tau fibril ThT | RGS12 GoLoco inh | Tau fibril FP | TRb-SRC2 inh
CCOc1cc(NC(=S)NCCCN2CCOCC2)c(OCC)cc1NC(=O)c1cccc(C)c1 | -8% | 0% | -10% | 14% | 7% | 3%
Cc1cc(C)cc(NS(=O)(=O)c2ccc3[nH]cc(C(=O)N4CCCC4)c(=O)c3c2)c1 | -11% | -2% | -2% | nt | -6% | -9%
O=S(=O)(c1ccc2ccccc2c1)N1CCN=C1SCc1cccnc1 | -18% | 1% | -19% | -1% | -1% | -3%
Cc1ccc2cccc(NC(=O)COc3ccccc3Cl)c2n1 | ? | 16µM*[quencher] | ? | nt | -5% | -15%
Cc1ccc(C(=O)ONc2ccc(N=NC(=O)c3ccccc3O)cc2)cc1 | ? | -4% | 2.2µM* | 7% | -3% | -7%
O=C(N/N=C/c1c[nH]c2ccccc12)C1CC1(c1ccccc1)c1ccccc1 (centres undefined) | 7.1µM*[quencher] | -2% | -11% | nt | -3% | 10%
COC(=O)c1ccc(-c2ccc(/C=N/NC(=O)Cc3nnc(N)s3)o2)cc1 | -16% | -5% | 7.9µM* | 16% | 6% | 1%
Cc1csc(N/N=C/c2ccc(O)c([N+](=O)[O-])c2)n1 | ? | -26% | 5µM* | -18% | -2% | -3%
Oc1ccc(N=Nc2ccc(Br)cc2)c(O)c1 | ? | -12% | 3.5µM* | 9% | 2% | -6%
COc1ccc(/C=N/NC(=O)c2nn(-c3ccccc3)c(=O)c3c(N)scc23)cc1 | ? | -20% | 14µM* | 21% | ? | 5%
O=C(Nc1cc(Sc2ccccn2)cc([N+](=O)[O-])c1)c1cccc(F)c1 | 7% | -2% | 4% | 14% | 4% | 1%
COc1cc(C(c2c(C)[nH][nH]c2=O)c2c(C)[nH][nH]c2=O)ccc1OCc1ccc([N+](=O)[O-])cc1 | ? | -7% | 10µM* | -9% | -7% | ?
COc1ccc2c(c1)Cc1sc(NC(=O)c3ccccc3)nc1-2 | ? | -1% | ? | 4% | -8% | 3%
O=C(Nc1ccccc1)/C(=C/c1ccccc1)c1ccccc1 | ? | 0% | -21% | 13% | 20µM* | -4%
CN1/C(=C\C(=S)NC(=O)c2ccccc2Cl)C(C)(C)c2ccccc21 | -4% | 4% | 11µM* | 105% | 5% | 2%
NC(=S)n1[nH]c(-c2ccc([N+](=O)[O-])cc2)c(N=Nc2ccc(O)cc2)c1=O | ? | -3% | 3.2µM* | 44% | 15% | -4%
O=C(O)c1c(F)c(F)cc2ccccc12 | 6% | 1% | 4% | 3% | 16% | -16%
COc1cc(OC)c(NC(=S)Nc2cc(Cl)cc(Cl)c2)cc1Cl | 25µM*[quencher] | -1% | ? | -3% | 3% | -9%
COc1ccc(N2Nc3n[nH]c(N)c3N2)cc1 | ? | -7% | 8.9µM* | -15% | 12% | -8%

High-throughput results deposited in PubChem BioAssay by National Center for Advancing Translational Sciences (NCATS).
